# Reference: the supplement of paper PMC10849652
# The full data set covers some 8,800 targets. This sample favours those with a hit. About 0.5% of all pairs of compound and target were hits. Values without a mark were called inactive.
# Columns and labels:
# Assay in all cases: log2 fold change, soluble protein after heating vs DMSO (PISA); higher = thermal stabilisation; K562 lysate, 10 uM; active = over 0.2 and 3.5 SD of the protein, either way, in both replicates (recomputed)
# [1] = compound: CCCS(=O)(=O)Nc1ccc(F)c(C(=O)c2c[nH]c3ncc(-c4ccc(Cl)cc4)cc23)c1F [vemurafenib]
# Method in brief: (§1)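 Following dounce homogenisation of K562 pellets in PBS pH 7.4 with 1 mM MgCl2, crude extract at 1 mg/mL protein was incubated for 30 min with 10 μM compound. Aliquots were then heated for 3 min over 48°C-58°C and pooled, NP-40 was added to 0.5% at 4°C, and soluble protein was recovered as the supernatant at 21,000xg for 90 min. Channel-sum-equalised TMTpro 16plex LC-MS/MS quantified this protein. Each value, from duplicates, is a log-two fold change in thermal stability relative to solvent controls.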
# [2] = compound: CCCS(=O)(=O)Nc1ccc(F)c(C(=O)c2c[nH]c3ncc(Cl)cc23)c1F
# Method in brief: as §1
# [3] = compound: CCN(CCCOc1ccc2c(Nc3cc(CC(=O)Nc4cccc(F)c4)[nH]n3)ncnc2c1)CCOP(=O)(O)O [barasertib]
# Method in brief: as §1
# [4] = compound: CC[C@@H]1C(=O)N(C)c2cnc(Nc3ccc(C(=O)NC4CCN(C)CC4)cc3OC)nc2N1C1CCCC1
# Method in brief: as §1
# [5] = compound: CC[C@@H]1C(=O)N(C)c2cnc(Nc3ccc(C(=O)N[C@H]4CC[C@H](N5CCN(CC6CC6)CC5)CC4)cc3OC)nc2N1C(C)C [volasertib]
# Method in brief: as §1
# [6] = compound: CCn1c(C(=O)N(C2CC2)C2CC2)cc2c3c(ncn3C)c(Nc3cc(C)n(C)n3)nc21
# Method in brief: as §1
# [7] = compound: CCn1cc(-c2ccnc3[nH]c(-c4cccc(CN(C)C)c4)cc23)c(-c2ccc(NC(=O)N(C)C)cc2)n1
# Method in brief: as §1
# [8] = compound: CN1CCC(CNc2ccc3ncc(-c4cccc(OC(F)(F)F)c4)n3n2)CC1
# Method in brief: as §1
# [9] = compound: CN1CCN(CCOc2cc(OC3CCOCC3)c3c(Nc4c(Cl)ccc5c4OCO5)ncnc3c2)CC1 [saracatinib]
# Method in brief: as §1
# [10] = compound: CN1CCN(c2nc(C3=C(c4c[nH]c5ccccc45)C(=O)NC3=O)c3ccccc3n2)CC1 [sotrastaurin]
# Method in brief: as §1
# [11] = compound: CN1CC[C@H](c2c(O)cc(O)c3c(=O)cc(-c4ccccc4Cl)oc23)[C@H](O)C1 [alvocidib]
# Method in brief: as §1
# [12] = compound: CN1CCc2c(c3ccccc3n2Cc2ccc(C(=O)NO)cc2)C1 [Tubastatin A]
# Method in brief: as §1
# [13] = compound: CNC(=O)C1=CC=CC=C1NC2=NC(=NC=C2Cl)NC3=C(C=C(C=C3)N4CCOCC4)OC
# Method in brief: as §1
# [14] = compound: CNC(=O)c1ccc(Nc2ncc(C(F)(F)F)c(NCc3nccnc3N(C)S(C)(=O)=O)n2)cc1 [defactinib]
# Method in brief: as §1
# [15] = compound: CNc1nc(-c2ccc3c(N)n[nH]c3c2)cc(N2C[C@@H](C(=O)NC3CCCCC3)CC[C@H]2C)n1
# Method in brief: as §1
# [16] = compound: COC(=O)N[C@@H](C)CNc1nccc(-c2cn(C(C)C)nc2-c2cc(Cl)cc(NS(C)(=O)=O)c2F)n1 [encorafenib]
# Method in brief: as §1
# [17] = compound: COC(=O)[C@H](CCSC)NC(=O)C1=C(C=C(C=C1)NC[C@H](CS)N)C2=CC=CC=C2
# Method in brief: as §1
# [18] = compound: COc1cc(Nc2ncc3c(n2)-c2ccc(Cl)cc2C(c2c(F)cccc2OC)=NC3)ccc1C(=O)O [alisertib]
# Method in brief: as §1
# [19] = compound: COc1cc2nc(-c3cc(F)ccc3O)nc(N[C@@H]3CNC[C@H]3C(C)(C)O)c2cc1OC
# Method in brief: as §1
# [20] = compound: COc1cc2ncnc(Nc3ccc(F)c(Cl)c3)c2cc1OCCCN1CCOCC1 [gefitinib]
# Method in brief: as §1
# Chain of UniProt Q9UPW5 (Q9UPW5 whole entry, looked up): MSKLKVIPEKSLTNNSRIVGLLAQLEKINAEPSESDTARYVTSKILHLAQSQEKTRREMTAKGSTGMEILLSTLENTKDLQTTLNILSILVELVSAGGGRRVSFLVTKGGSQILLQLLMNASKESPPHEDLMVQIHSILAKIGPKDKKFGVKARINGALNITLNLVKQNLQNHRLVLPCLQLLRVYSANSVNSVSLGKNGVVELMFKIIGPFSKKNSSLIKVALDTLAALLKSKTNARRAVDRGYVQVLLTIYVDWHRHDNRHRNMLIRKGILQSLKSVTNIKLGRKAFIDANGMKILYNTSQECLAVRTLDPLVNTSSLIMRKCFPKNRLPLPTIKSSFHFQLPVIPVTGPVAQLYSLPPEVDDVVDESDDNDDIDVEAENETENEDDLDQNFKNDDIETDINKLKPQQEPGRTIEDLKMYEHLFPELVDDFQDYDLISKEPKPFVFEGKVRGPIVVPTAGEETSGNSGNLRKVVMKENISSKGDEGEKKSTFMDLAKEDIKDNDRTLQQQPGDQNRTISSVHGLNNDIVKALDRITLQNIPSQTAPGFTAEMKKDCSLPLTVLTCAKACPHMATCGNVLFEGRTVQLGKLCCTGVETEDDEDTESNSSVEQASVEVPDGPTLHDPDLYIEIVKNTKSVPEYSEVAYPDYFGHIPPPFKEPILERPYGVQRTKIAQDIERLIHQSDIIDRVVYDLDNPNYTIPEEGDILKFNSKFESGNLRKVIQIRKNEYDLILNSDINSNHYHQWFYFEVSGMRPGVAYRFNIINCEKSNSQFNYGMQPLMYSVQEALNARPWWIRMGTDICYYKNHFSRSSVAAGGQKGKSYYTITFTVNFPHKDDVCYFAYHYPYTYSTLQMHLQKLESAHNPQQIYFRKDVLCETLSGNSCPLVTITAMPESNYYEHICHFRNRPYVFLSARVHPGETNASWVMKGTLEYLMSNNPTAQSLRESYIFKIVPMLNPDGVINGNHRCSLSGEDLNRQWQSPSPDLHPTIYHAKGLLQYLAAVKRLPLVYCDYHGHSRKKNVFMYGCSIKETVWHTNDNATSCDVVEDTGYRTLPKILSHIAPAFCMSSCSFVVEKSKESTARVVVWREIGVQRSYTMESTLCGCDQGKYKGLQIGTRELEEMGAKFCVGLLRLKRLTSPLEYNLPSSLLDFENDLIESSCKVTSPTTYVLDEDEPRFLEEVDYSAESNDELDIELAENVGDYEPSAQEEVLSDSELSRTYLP
# Chain of UniProt P05091 (P05091 whole entry, looked up): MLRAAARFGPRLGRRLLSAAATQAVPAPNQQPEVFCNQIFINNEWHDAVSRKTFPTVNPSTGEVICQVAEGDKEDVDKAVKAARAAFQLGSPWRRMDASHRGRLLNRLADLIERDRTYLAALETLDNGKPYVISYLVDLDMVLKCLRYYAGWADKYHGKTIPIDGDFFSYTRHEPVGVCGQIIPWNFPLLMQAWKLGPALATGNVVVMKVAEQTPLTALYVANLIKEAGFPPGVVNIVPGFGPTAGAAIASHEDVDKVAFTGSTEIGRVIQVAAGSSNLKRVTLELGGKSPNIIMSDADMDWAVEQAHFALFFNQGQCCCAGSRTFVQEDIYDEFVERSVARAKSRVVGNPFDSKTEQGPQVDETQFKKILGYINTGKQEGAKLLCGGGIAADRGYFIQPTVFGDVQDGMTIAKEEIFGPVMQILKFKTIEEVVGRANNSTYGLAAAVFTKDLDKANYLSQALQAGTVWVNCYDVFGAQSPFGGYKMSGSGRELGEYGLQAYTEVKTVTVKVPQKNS
# Chain of UniProt P31751 (P31751 whole entry, looked up): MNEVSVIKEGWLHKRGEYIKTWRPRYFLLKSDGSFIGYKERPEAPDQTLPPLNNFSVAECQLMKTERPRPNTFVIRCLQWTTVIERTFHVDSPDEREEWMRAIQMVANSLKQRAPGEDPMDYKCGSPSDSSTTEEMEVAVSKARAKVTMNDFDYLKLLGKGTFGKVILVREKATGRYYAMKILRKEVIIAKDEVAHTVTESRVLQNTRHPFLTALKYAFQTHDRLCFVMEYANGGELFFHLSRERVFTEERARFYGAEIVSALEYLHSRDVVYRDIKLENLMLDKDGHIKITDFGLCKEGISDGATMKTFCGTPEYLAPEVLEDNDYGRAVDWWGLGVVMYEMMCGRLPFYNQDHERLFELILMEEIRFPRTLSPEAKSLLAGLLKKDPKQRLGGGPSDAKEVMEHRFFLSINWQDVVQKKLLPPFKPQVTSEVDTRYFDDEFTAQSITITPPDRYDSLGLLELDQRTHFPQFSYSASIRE
# Chain of UniProt Q9NXU5 (Q9NXU5 whole entry, looked up): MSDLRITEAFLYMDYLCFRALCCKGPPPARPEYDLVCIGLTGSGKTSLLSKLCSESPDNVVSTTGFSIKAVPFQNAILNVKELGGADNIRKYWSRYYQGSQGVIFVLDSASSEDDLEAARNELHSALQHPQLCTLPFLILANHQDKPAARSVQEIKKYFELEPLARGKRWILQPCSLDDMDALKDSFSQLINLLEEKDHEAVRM
# Chain of UniProt Q02252 (Q02252 whole entry, looked up): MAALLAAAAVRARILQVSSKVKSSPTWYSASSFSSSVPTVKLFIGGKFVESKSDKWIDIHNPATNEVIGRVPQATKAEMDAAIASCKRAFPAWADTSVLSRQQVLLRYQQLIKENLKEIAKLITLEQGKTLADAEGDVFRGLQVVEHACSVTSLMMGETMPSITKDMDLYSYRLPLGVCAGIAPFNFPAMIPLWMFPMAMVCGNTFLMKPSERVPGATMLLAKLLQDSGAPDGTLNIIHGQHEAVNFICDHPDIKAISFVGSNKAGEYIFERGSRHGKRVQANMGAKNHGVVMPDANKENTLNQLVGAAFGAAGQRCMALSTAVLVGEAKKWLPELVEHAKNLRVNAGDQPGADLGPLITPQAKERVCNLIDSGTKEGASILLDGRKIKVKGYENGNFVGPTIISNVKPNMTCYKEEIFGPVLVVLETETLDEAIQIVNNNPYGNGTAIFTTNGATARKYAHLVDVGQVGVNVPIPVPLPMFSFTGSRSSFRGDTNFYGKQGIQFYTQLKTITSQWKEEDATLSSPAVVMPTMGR
# Chain of UniProt P04083 (P04083 whole entry, looked up): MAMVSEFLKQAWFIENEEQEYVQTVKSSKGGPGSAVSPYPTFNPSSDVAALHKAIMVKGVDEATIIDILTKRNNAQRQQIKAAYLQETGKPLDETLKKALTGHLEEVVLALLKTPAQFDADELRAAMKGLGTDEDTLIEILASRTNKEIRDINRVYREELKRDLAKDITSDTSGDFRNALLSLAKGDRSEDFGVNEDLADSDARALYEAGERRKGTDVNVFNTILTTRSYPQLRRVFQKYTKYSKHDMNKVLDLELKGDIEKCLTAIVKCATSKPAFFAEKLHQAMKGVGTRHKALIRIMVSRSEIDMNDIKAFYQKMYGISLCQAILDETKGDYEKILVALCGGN
# Chain of UniProt P55265 (P55265 whole entry, looked up): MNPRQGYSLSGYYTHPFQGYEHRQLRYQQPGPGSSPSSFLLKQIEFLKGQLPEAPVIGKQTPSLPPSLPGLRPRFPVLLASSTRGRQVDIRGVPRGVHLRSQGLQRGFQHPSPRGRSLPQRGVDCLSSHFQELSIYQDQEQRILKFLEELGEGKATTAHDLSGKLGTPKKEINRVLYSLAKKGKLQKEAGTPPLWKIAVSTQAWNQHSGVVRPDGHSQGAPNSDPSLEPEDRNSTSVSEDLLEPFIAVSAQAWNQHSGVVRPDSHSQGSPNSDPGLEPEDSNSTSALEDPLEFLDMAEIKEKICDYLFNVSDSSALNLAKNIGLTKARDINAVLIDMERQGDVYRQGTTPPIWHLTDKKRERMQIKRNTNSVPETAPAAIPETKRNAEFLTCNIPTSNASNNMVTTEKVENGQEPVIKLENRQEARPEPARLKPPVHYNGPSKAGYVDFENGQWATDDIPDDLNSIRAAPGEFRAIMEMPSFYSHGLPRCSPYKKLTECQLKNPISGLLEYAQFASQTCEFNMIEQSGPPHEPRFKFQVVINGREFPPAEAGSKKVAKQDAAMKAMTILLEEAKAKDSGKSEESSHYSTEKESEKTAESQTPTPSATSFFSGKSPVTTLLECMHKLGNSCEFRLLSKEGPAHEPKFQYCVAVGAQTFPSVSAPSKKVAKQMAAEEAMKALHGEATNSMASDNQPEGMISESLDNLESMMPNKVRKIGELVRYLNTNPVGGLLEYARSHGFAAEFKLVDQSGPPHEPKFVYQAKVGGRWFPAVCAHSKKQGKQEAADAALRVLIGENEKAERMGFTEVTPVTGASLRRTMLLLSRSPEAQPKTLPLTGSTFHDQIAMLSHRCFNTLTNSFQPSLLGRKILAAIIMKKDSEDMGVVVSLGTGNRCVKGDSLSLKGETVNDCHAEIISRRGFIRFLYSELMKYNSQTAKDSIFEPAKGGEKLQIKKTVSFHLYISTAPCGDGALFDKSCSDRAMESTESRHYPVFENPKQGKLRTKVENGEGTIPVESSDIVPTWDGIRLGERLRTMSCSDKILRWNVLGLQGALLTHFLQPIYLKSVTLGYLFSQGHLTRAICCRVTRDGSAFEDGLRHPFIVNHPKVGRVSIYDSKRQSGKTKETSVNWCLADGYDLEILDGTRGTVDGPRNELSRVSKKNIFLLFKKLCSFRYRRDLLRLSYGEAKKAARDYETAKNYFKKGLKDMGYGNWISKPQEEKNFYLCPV
# Chain of UniProt P08758 (P08758 whole entry, looked up): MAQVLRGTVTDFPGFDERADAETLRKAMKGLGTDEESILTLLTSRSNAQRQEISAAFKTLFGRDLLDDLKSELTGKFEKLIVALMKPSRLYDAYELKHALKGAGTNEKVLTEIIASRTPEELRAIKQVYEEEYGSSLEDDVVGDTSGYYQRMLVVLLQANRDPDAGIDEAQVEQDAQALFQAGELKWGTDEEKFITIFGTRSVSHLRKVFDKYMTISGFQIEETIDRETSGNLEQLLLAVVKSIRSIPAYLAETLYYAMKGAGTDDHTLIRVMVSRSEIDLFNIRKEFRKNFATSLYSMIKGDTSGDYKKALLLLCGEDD
Target,log2 fold change [1],log2 fold change [2],log2 fold change [3],log2 fold change [4],log2 fold change [5],log2 fold change [6],log2 fold change [7],log2 fold change [8],log2 fold change [9],log2 fold change [10],log2 fold change [11],log2 fold change [12],log2 fold change [13],log2 fold change [14],log2 fold change [15],log2 fold change [16],log2 fold change [17],log2 fold change [18],log2 fold change [19],log2 fold change [20]
ADAR isoform 4 (UniProt P55265),0.077,0.051,0.061,0.011,0.003,0.025,-0.001,-0.049,0.04,0.032,-0.004,-0.167,0.012,0.054,-0.001,0.052,-0.041,0.045,0.013,0.02
ANXA5 (UniProt P08758),-0.034,-0.011,0.003,-0.073,-0.001,0.059,0.022,-0.064,-0.008,0.024,0.04,0,-0.023,-0.002,-0.067,-0.016,0.049,0.052,-0.009,0.049
AP3D1 isoform 5 (UniProt O14617),-0.001,-0.002,0.036,-0.004,0,0.002,-0.08,0.034,0.001,0.013,-0.02,-0.048,0.018,0.033,0.03,0.026,-0.028,-0.009,0.004,-0.014
ANXA1 (UniProt P04083),-0.007,-0.027,-0.038,-0.022,-0.011,0.008,0.028,0.049,-0.019,0.017,-0.025,-0.005,-0.021,-0.007,-0.055,-0.021,0.028,0.001,0.008,-0.012
APAF1 (UniProt O14727),-0.014,-0.012,0.073,-0.087,-0.056,0.001,0.115,-0.012,-0.028,0.015,-0.006,-0.174,-0.026,-0.015,0.008,-0.017,0.129,-0.027,0.061,0.017
ALDH18A1 (UniProt P54886),0.052,-0.006,0.033,-0.054,-0.033,0.036,0.009,-0.005,0.003,0.014,-0.005,-0.049,0.005,0.006,-0.01,-0.009,0.062,0.01,0.017,0.001
ARL15 (UniProt Q9NXU5),-0.057,-0.019,0.002,-0.082,-0.009,0.035,0.765 (active),-0.119,-0.01,0.049,0.177,-0.002,-0.013,-0.013,-0.021,0.037,-0.211,0.005,0,-0.057
ALDH1L2 (UniProt Q3SY69),-0.084,-0.026,0.002,-0.006,-0.045,0.007,-0.089,-0.014,-0.002,0.013,-0.04,-0.03,-0.028,-0.04,-0.021,-0.002,0.288 (active),-0.039,0.039,0.017
ARMCX3 (UniProt Q9UH62),-0.024,0.027,0.102,-0.033,-0.045,0.021,-0.01,-0.049,0.012,0.016,0.022,-0.061,-0.018,0.017,0.026,-0.006,0.015,0.055,0.042,-0.053
ALDH6A1 (UniProt Q02252),0.055,0.027,0.043,-0.009,-0.025,0.015,-0.111,0.022,-0.324 (active),-0.082,-0.044,0.43 (active),0.106,0.018,0.091,-0.015,0.103,0.086,0.061,0.098
ADK (UniProt P55263),-0.052,-0.036,-0.054,0.458 (active),0.437 (active),-0.027,0.044,0.155,0.043,0.343,0.246,-0.025,0.178,0.026,0,-0.048,0.068,-0.063,-0.015,0.158
ALDH2 (UniProt P05091),-0.083,0.011,-0.012,-0.012,-0.017,-0.011,0.007,-0.009,0.012,0,0.059,-0.006,0.437 (active),-0.03,-0.051,0.006,-0.03,0.037,-0.016,0.014
ARHGAP21 (UniProt Q5T5U3),0.107,0.073,0.061,-0.01,-0.027,0.037,0.043,-0.202,0.034,0.023,0.032,0.008,0.03,0.015,0.056,0.079,0.101,-0.023,-0.007,-0.095
ADAMTS5 (UniProt Q9UNA0),0.063,0.047,0.038,0.066,0.038,-0.15,-0.939 (active),0.292,0.083,-0.045,-0.33,0.149,0.105,-0.052,0.278,-0.134,-0.012,0.073,0.109,-0.093
AKT2 (UniProt P31751),0.008,0,-0.026,-0.024,-0.031,0.025,0.007,0.004,-0.011,0.017,0.001,-0.061,0.036,-0.013,-0.064,0.028,0.037,0.003,-0.005,-0.013
AGTPBP1 (UniProt Q9UPW5),0.151,0.075,-0.223,0.036,-0.089,-0.013,0.013,-0.409 (active),0.108,-0.126,0.034,0.046,0.024,-0.058,-0.001,-0.014,-0.031,0.097,-0.039,-0.004
